# According to PubChem BioAssay AID720541 (National Center for Advancing Translational Sciences (NCATS), 2013):
# About 420 (32%) of roughly 1,300 compounds were called active. Another 32% or so got no clear call; they are omitted. Some of the results follow. Unmarked numbers belong to inactive results. Calls follow the shape of the dose curve; as a rule, active = well fitted inhibition curve with a large enough effect; inconclusive = small, poorly fitted or top-dose-only effect; inactive = no such curve, though single readings can be large or run the other way.
# Molecular target: C-terminal-binding protein 1 (Homo sapiens) (UniProt Q13363)
# Assay: qHTS for Inhibitors of the Phosphatase Activity of Eya2: Carboxyl-terminal binding protein (CtBP) Counterscreen for Cherry-picked Compounds; also: nearly all actives have a fitted effect of over 65% in size
# Conditions: purified protein-protein binding, AlphaScreen, 3 h; series mostly up to 46.1 µM; activity change, negative = inhibition: at the top concentration
# How it was run: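 AlphaScreen using 25 nM GST-E1A with 25 nM CtBP-6xHIS; compounds at 2.5 nM–46 uM final, 2 h at room temperature, then donor/acceptor beads (20 ug/mL) for 1 h in the dark. Signal normalized to E1A peptide inhibitor (maximum inhibition) and DMSO.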
# % is scaled to controls: 0 for no effect and ±100 for the full control effect; potency is read from the fitted curve at half-maximal effect.
Compound,"activity change, negative = inhibition [%]",Potency
COc1ccc(NC(=O)COc2cccc3c2CCN(C)C3=O)c(OC)c1,,8.49 µM (active)
Cc1ccc(C(=O)Oc2ccc3ccc(=O)oc3c2)cc1,-3.56,
CCN1CCN(c2ncnc3scc(-c4ccc(C)cc4)c23)CC1,-13.6,
Cc1c(CCO)c(=O)n(-c2ccccc2)n1S(=O)(=O)c1c(Cl)cc(Cl)cc1Cl,-25.3,
CCN1C(=O)c2cccc3c(S(=O)(=O)N(C(C)=O)c4ccc(OC(C)=O)cc4)ccc1c23,,12 µM (active)
O=S(c1cc(Cl)cc(Cl)c1O)c1cc(Cl)cc(Cl)c1O,,3.38 µM (active)
O=C(CSc1nnc2c(n1)[nH]c1ccccc12)Nc1ccc(S(=O)(=O)Nc2ncccn2)cc1,,5.36 µM (active)
COc1ccc(C(NC(C)=O)c2ccc3cccnc3c2O)cc1OC (centres undefined),,1.35 µM (active)
O=C(NNC(=O)c1cc2cc(Br)ccc2oc1=O)c1ccc(O)cc1,24.4,
CN(CC(=O)Nc1cccc(F)c1)C(=O)c1ccc(COc2ccccc2)cc1,11.9,
COc1cc(C(=O)Nc2cccc(NC(=O)c3cccs3)c2)cc(OC)c1OC,-26.5,
Cc1ccc(NC(=O)c2[nH]cnc2C(=O)NN)cc1,,15.1 µM (active)
O=C(CNC(=O)c1cccs1)OCC(=O)c1ccc(Cl)cc1,9.32,
CC1CCC(=NNc2ccc(C(F)(F)F)cc2[N+](=O)[O-])CC1 (centres undefined),,8.49 µM (active)
COc1cc(NC(=O)c2cccs2)c(OC)cc1NC(=O)CCC(=O)Nc1ccc2ncccc2c1,,1.69 µM (active)
Cc1cc(C)c(NC(=O)CSc2ccc(-c3ccccn3)nn2)c(C)c1,,3.38 µM (active)
CCOc1ccc2[nH]c3nc(SCC(=O)NC4CCCC4)nnc3c2c1,23.6,
CN(C)c1ccc(/C=C2\C=Cc3cc(N)ccc32)cc1,,7.57 µM (active)
c1ccc(-c2ccc(C3=Nn4c(nnc4-c4cc(-c5ccccc5)n[nH]4)SC3)cc2)cc1,-3.15,
O=C(CSc1nnc2c(n1)[nH]c1ccccc12)Nc1cccc(S(=O)(=O)N2CCOCC2)c1,-21,
CCc1ccc(NC(=O)COC(=O)c2ccccc2OCC(=O)N(C)C)cc1,8.66,
COc1cc2c(cc1OC)C(c1ccc([N+](=O)[O-])cc1)NCC2 (centres undefined),-2.74,
CN1/C(=C\C(=S)NC(=O)c2ccccc2Cl)C(C)(C)c2ccccc21,,15.1 µM (active)
CCOc1cc(C=NNC(=O)c2cccc(S(=O)(=O)N3CCCC3)c2)ccc1O,,7.57 µM (active)
O=C(O)c1cc(-c2ccc(/C=C3\NC(=O)N(c4ccc(Cl)cc4)C3=O)o2)ccc1Cl,,8.49 µM (active)

Compound,"activity change, negative = inhibition [%]",Potency
COc1cc(C)c(/C=C/C(C)=C/C=C/C(C)=C/C(=O)O)c(C)c1C,-7.68,
O=C(O)CCc1c2ccc(=O)c(O)c-2oc2c(O)c(O)ccc12,,16.9 µM (active)
Cc1c(NC(=O)c2ccco2)cccc1C(=O)NN1C(=O)c2ccccc2C1=O,-9.57,
O=C(Oc1ccc(=O)n(-c2ccccc2)n1)c1ccc(F)cc1,7.08,
COCCN(Cc1cc2cc3c(cc2nc1Cl)OCO3)C(=O)Nc1ccc(OC)cc1,13.9,
O=C(CCn1c(=O)oc2ccccc21)NCc1ccc2c(c1)OCO2,6.99,
CCn1ccnc1CNCc1cn(-c2cc(C)ccc2C)nc1-c1ccccc1,,8.49 µM (active)
O=C(c1cccc(-n2cccc2)c1)N1CCN(S(=O)(=O)c2ccccc2)CC1,-25.9,
COCCNC(=O)CCC(=O)NNc1nc2ccccc2c2nc(-c3ccccc3)nn12,-29.3,
CC(=O)c1ccc(NS(=O)(=O)c2cccc(C(=O)Nc3ccccc3C(=O)O)c2)cc1,,15.1 µM (active)
CCOc1ccc(C2C3=C(Nc4nc(N)[nH]c(=O)c42)c2ccccc2C3=O)cc1 (centres undefined),,2.39 µM (active)
COc1ccc(/C=C2\CCc3ccccc3C2=O)cc1CN1CCOCC1,,13.5 µM (active)
CCS(=O)(=O)N1CCC(C(=O)Oc2ccc(Cl)cc2)CC1,-17,
CNc1ccc(/C=C2\C=Cc3ccccc32)cc1OC,,8.49 µM (active)
CC12CC3(C)CC(C)(C1)CC(C(=O)NC(=S)N1CCOCC1)(C2)C3,-7.12,
COc1ccc(S(=O)(=O)N2CCC3CC2c2cc(N4CCOCC4)ccc23)cc1 (centres undefined),53.4,
Cc1ccc(S(=O)(=O)N2c3ccccc3-c3c(ssc3=S)C2(C)C)cc1,,15.1 µM (active)
Cc1ccc(C(=O)Nc2cccc(-c3nc4ncccc4o3)c2)cc1,-45,
Cc1nc(C)c(-c2csc(Nc3ccc(O)c(C(=O)O)c3)n2)s1,,15.1 µM (active)
Cc1nnc(NC(=O)CSc2ccc3nnc(-c4ccccn4)n3n2)s1,-31,
CCOc1ccccc1C(=O)OCC(=O)Nc1nnc(-c2ccccc2)o1,,13.5 µM (active)
NC(=O)c1nc(C(=O)N2CCCCC2)c2ccccc2n1,4.22,
COc1ccc(N2CCN(Cc3ccc(Br)s3)CC2)cc1,,15.1 µM (active)
Cn1c(=O)n(CCO)c(=O)c2c1nc(Br)n2Cc1ccccc1,7.05,
